SMN2 splice enh = increases expression of the SMN2 splice variant; AID 1458; Potency, µM (doses to about 46.1 µM), for the others: at the highest dose activity change, positive = activation, actives largely listed as activators; HEK293 SMN2-luciferase splicing reporter, luminescence, 30-36 h; 2.8% of 210,000 active; note: % of control where 0% means no effect; nearly all actives have a fitted effect of over 55% in size
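HEK293 cells carry an SMN2 […]–luciferase reporter in which exon 7 inclusion puts luciferase in frame. Cells were plated 10-12 h before compound addition, then incubated 30-36 h at 37C. ONE-Glo luminescence was read; sodium butyrate at 4.5 mM final served as control.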
Rab9 promoter act = activators of Rab9 promoter | Huh7 Rab9 promoter-luciferase reporter, luminescence, 24 h | Potency, µM (titrated, usually from 9.22 µM), without a hit: top-dose activation, negative = inhibition, actives largely listed as activators | 2.8% of 320,000 active | AID 485297; note: % of control where 0% means no effect; nearly all actives have a fitted effect of over 60% in size
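Stable Rab9-luc Huh7, 1500 cells/well, 2 h settle; cmpd in DMSO, 24 h, 37 °C/5% CO2; luciferase reagent 10 min RT; luminescence.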
FLuc modulator = counter-screen for miR-21 project: firefly luciferase inhibitors or activators | Potency, µM (doses to about 57.5 µM), for the others: at the top dose activity change, negative = inhibition, usual class: inhibitors | purified FLuc, Km substrates, luminescence inhibition | P08659 | 6.9% of 360,000 active;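 note: plate controls were vehicle for no effect and reference inhibitor for full effect; nearly all actives have a fitted effect of over 55% in size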
Target sequence (P08659 whole entry, looked up): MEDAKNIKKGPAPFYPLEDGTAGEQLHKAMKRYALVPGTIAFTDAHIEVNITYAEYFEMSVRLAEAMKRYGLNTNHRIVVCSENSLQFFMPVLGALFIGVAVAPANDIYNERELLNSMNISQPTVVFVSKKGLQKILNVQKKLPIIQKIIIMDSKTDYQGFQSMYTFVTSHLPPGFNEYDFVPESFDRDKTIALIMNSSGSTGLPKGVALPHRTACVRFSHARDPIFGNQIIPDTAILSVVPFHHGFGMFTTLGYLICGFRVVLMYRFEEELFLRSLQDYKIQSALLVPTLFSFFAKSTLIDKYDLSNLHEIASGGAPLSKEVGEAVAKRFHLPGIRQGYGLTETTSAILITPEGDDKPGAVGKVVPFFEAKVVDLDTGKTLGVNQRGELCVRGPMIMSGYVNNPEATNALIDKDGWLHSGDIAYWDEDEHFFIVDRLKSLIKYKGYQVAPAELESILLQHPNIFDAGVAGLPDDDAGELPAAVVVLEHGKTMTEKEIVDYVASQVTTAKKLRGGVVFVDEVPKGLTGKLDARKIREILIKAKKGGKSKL
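Purified P. pyralis luciferase, 10 nM final, with Km-level 10 uM D-luciferin and 10 uM ATP in 50 mM Tris acetate pH 7.5, 10 mM Mg acetate, 0.01% Tween-20, 0.05% BSA; 6-point qHTS titration about 60 µM downward; luminescence read.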
ELG1 genotoxic = inducers of genotoxicity in HEK293T ELG1-luciferase cells; 1.3% of 330,000 active; HEK293T ELG1-luciferase reporter, luminescence, 16 h; Potency, µM (doses to about 46 µM), inactives show at the top dose activity change, positive = activation, actives largely listed as activators; note: % of control where 0% means no effect; nearly all actives have a fitted effect of over 60% in size
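Reporter readout depends on ELG1 protein level, which increases with genetic stress. After 16 hr compound exposure at 37 °C, luciferase activity was quantified using ONE-Glo.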
NPC1 promoter act = activates the NPC1 promoter; Huh7 NPC1 promoter luciferase reporter, 24 h; Potency, µM (highest dose often 9.22 µM), without a hit: at the top dose activation, actives largely listed as activators; 2.4% of 320,000 active; AID 485313; note: % of control where 0% means no effect; nearly all actives have a fitted effect of over 60% in size
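Luminescence read-out of NPC1 promoter-driven luciferase in stably transfected Huh7 cells; compounds delivered in DMSO and left 24 h at 37C, 5% CO2, qHTS titration format.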
Numbers without * were called inactive; ? = inconclusive; . = no result shown; [ ] = another dose, or the depositor's remark. Only some compounds are listed: those with a hit (about 7.5% of all), similar ones and a draw of the others. Calls come from the whole dose curve; as a rule, active = well fitted curve in the direction sought with a large enough effect; inconclusive = small, poorly fitted or top-dose-only effect, or another doubt; inactive = no such curve, though single readings can be large; an effect the other way counts as inactive or inconclusive. Potency is the fitted concentration of half-maximal effect.

SMILES | SMN2 splice enh | Rab9 promoter act | FLuc modulator | ELG1 genotoxic | NPC1 promoter act
Cc1ccc(-c2nc3ncccn3c2Nc2ccc3c(c2)OCCO3)cc1 | -1% | 0% | ? | 14% | 0%
O=C(O)CCCC(=O)N1CCc2cc(S(=O)(=O)NCc3ccc(F)cc3)ccc21 | -17% | 2% | -9% | 4% | -1%
CS(=O)(=O)c1cnc(-c2ccccc2)nc1Sc1ccc(F)cc1 | . | 2% | -18% | ? | -5%
COC(=O)c1cccc(C(=O)Nc2ccc(C)cc2Br)n1 | ? | -18% | 11µM* | 11% | 6%
COc1ccccc1CNC(=O)COC(=O)CCN=C1NS(=O)(=O)c2ccccc21 | . | 0% | 4% | 0% | 0%
O=c1oc2ccccc2c(O)c1C=Nc1cccnc1 | -2% | -12% | 9.5µM* | -8% | -7%
COc1cccc2c(N/N=C/c3ccccc3)cc(C)nc12 | . | -5% | 2% | -1% | 0%
Cc1ccc(S(=O)(=O)NC(C(=O)N2CCN(S(=O)(=O)c3cccc(F)c3)CC2)C(C)C)cc1 (stereo not drawn) | . | 2% | -1% | 0% | -2%
COc1ccc2cc(-c3cc(C(=O)OCC(=O)Nc4c(C)n(C)n(-c5ccccc5)c4=O)c4ccccc4n3)ccc2c1 | 2µM* | ? | 0.13µM* | 2% | ?
COc1cccc(-c2nnc(-c3ccccc3[N+](=O)[O-])o2)c1 | . | 4µM* | 9.5µM* | ? | ?
COCCCNC1=C(Cl)C(=O)c2ccccc2C1=O | . | -3% | ? | -5% | -1%
O=C(/C=C/c1ccccc1)c1ccc(O)cc1O | -117% | . | . | . | .
O=C(Nc1ccc(N2CCOCC2)cc1)c1ccc([N+](=O)[O-])o1 | . | 1.6µM* | 8.5µM* | 9.2µM* | 1.4µM*
CCOC(=O)CSc1ncnc2c1cnn2-c1ccc(Cl)cc1 | 7% | 5% | 9.5µM* | 17% | 13%
Cc1cc(OC(C)C(=O)NCc2ccccn2)c2c(C)c(C)c(=O)oc2c1 (stereo not drawn) | . | -4% | 2% | ? | -5%
Cn1cc([N+](=O)[O-])c(C(=O)Nc2ccc(C3CCCCC3)cc2)n1 | . | ? | 11µM* | 14% | 14%
COc1ccc(C(=O)/C=C/Nc2ccc(NC(C)=O)cc2)cc1OC | -1% | -5% | ? | 4% | -4%
COc1cccc(/C=C/C(=O)OCC(=O)Nc2ccc(Cl)c(S(=O)(=O)N(C)C)c2)c1 | -1% | -5% | 11µM* | 0% | -1%
CC1CCc2sc(C(=O)NC(C)C3CCCO3)cc2C1 (stereo not drawn) | . | ? | 11µM* | ? | ?
Cc1ccc(Nc2nc(N)nc(CSc3nc4ccccc4s3)n2)cc1 | -1% | 0% | -26% | -7% | 3%
COc1ccc(NC(=O)c2csc3c2CCCCC3)cc1 | 7.9µM* | . | 5.4µM* | . | .
Cc1ccc2nc(-c3sc4nc(C)cc(C)c4c3N)[nH]c2c1 | 2.5µM* | ? | 0.34µM* | ? | 21%
O=c1cc(-c2ccc([N+](=O)[O-])cc2)nc2cc(-c3ccc(Cl)cc3)[nH]n12 | -3% | -7% | ? | -1% | 0%
Cc1ccc(-c2csc(-c3ccncc3)n2)cc1 | ? | 4µM* | 11µM* | ? | ?
CC(C)(C)c1ccc(C(=O)NCCc2csc3nc(-c4ccccc4F)nn23)cc1 | . | . | 12µM* | . | .
SMILES | SMN2 splice enh | Rab9 promoter act | FLuc modulator | ELG1 genotoxic | NPC1 promoter act
O=C(O)[C@@H](O)[C@@H](O)[C@@H](O)[C@@H](O)c1nc2ccccc2s1 | -6%[9.22 µM] | . | . | . | .
O=C(N/N=C/C=C/c1ccccc1)c1ccncc1 | 1% | -5% | -10% | 1% | 0%
CCCCn1nnc(NC(=O)c2cc3ccccc3o2)n1 | ? | 1.6µM* | ? | 6.5µM* | 3.2µM*
Cc1ccc2nc(-c3ccccc3)c(NC(=O)c3ccco3)n2c1 | -12% | -1% | -13% | 0% | -2%
Cn1c(/C(C#N)=C/Nc2ccccn2)nc2ccccc21 | . | 23% | ? | 2% | 13%
O=C(Nc1ccc(Cl)cc1Cl)c1n[nH]c(Cn2cncn2)n1 | 18% | 17% | 4.3µM* | ? | 16%
Nc1c(C(=O)NC2CCCC2)c2nc3ccccc3nc2n1N | . | 6% | 17µM* | 2% | 13%
CCOC(=O)c1c(S(=O)(=O)NCCCc2ccco2)c(C)n(C)c1C | . | -2% | -1% | -1% | -2%
COc1cc([N+](=O)[O-])ccc1NC(=S)N1CCOCC1 | . | -1% | 3% | 0% | -2%
C/C(=N\Nc1ccc([N+](=O)[O-])cc1)c1ccco1 | . | 3.5µM* | 7.6µM* | ? | ?
COc1ccc(CC(=O)NCc2ccc3c(c2)CCN3C(=O)c2ccccc2)cc1OC | . | . | -3% | . | .
Cc1nnc(NC(=O)C2COc3ccccc3O2)s1 (stereo not drawn) | 28% | ? | 24µM* | ? | ?
Cc1ccc(O)c(C(=O)CC(=O)c2cccc(F)c2)c1 | 35µM* | ? | -7%[2.3 µM] | 7% | ?
CCOC(=O)c1cn[nH]c1NC(=S)Nc1ccc(Cl)cc1 | . | 0.32µM* | 0.38µM* | ? | 0.32µM*
CC(=O)Nc1ccc(S(=O)(=O)NC2=NCN(C(C)C)CN2)cc1 | 15% | . | -2% | . | .
COc1ccc(C)cc1NC(=O)N(C(C)C)C1CCN(C(C)=O)CC1 | . | . | -16% | . | .
Cc1ccc(OCCC(=O)OCC(=O)Nc2cc(S(=O)(=O)N(C)C)ccc2C)cc1 | 0% | -2% | 11µM* | 2% | -5%
Cc1ccc(S(=O)(=O)N(C)C)cc1NC(=O)CN1C(=O)NC2(CCCCCCC2)C1=O | . | 0% | 4% | 2% | -2%
COc1ccc(/C=C/C(=O)N2CCC(c3ccccc3)C2)cc1 (stereo not drawn) | 4% | 0% | 19µM* | 2% | 6%
CC(C)CS(=O)(=O)C1=NSC2=NC(=O)/C(=C\c3ccc(OC(=O)c4ccco4)cc3)C(=N)N21 | . | 2% | ? | 1% | 9%
COc1ccc2cc(-c3ccccc3)c(=O)oc2c1 | . | 0.71µM* | 2.4µM* | 2.6µM* | 1.3µM*
CCc1nnc(NC(=O)c2ccc(S(C)(=O)=O)cc2)s1 | . | 26% | 21µM* | 13% | ?
COc1cccc(CN(C)C(=O)c2ccc3c(=O)n4c(nc3c2)CCC4)c1 | . | 3% | 2% | 8% | 3%
Cc1ccnc(NC(=O)c2cccc3ccccc23)c1 | . | ? | 2% | 0% | ?
COc1ccc(N=Cc2[nH]c3ccccc3c2O)cc1 | ? | ? | 2.1µM* | 13% | 8%
c1ccc(Cc2nnc3sc(-c4ccc5c(c4)OCCO5)nn23)cc1 | 4% | ? | 13µM* | ? | 9%
Cc1cc(C)nc(N/N=C/c2ccccc2OCc2cccc(Br)c2)n1 | -10% | -5% | 19µM* | 1% | -1%
CCOC(=O)c1ccc(N2CCOCC2)c(NC(=O)c2ccc3c(c2)OCO3)c1 | . | 9% | 0% | 1% | 1%

Screening data from PubChem BioAssay.
